Reference: PubChem BioAssay (NCI)
About 83,000 compounds went through this panel and 20% of them were active in at least one assay; those are over-represented in the sample as a whole.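 Values shown are percent growth following 48 h exposure of cells in 96-well plates to a single concentration of compound; below 10 was considered active.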 A number with no mark means an inactive call. The source made the active and inactive calls.

Legend:
Assay in all cases: NCI-60 one-dose screen, 48 h (100 = growth as untreated, 0 = no growth, -100 = all killed)
Conditions in all cases: 10 µM
HCT-15 colon = test system: HCT-15 colon
HT29 colon = test system: HT29 colon
SNB-75 CNS = test system: SNB-75 CNS
SNB-19 CNS = test system: SNB-19 CNS
U251 CNS = test system: U251 CNS
PC-3 prostate = test system: PC-3 prostate
SK-MEL-5 melanoma = test system: SK-MEL-5 melanoma
UACC-62 melanoma = test system: UACC-62 melanoma
LOX IMVI melanoma = test system: LOX IMVI melanoma
SK-MEL-28 melanoma = test system: SK-MEL-28 melanoma

| SMILES | growth (HCT-15 colon) | growth (HT29 colon) | growth (SNB-75 CNS) | growth (SNB-19 CNS) | growth (U251 CNS) | growth (PC-3 prostate) | growth (SK-MEL-5 melanoma) | growth (UACC-62 melanoma) | growth (LOX IMVI melanoma) | growth (SK-MEL-28 melanoma) |
| --- | --- | --- | --- | --- | --- | --- | --- | --- | --- | --- |
| O=C1CCC(N2Cc3cc(CC(=O)Nc4ccc(N5CCCCC5)cc4)ccc3C2=O)C(=O)N1 (stereo not given) | 7.29% (active) | 77.4% | 55.7% | 49.2% | 88.6% | 26.7% | 38.8% | 78.1% | 105% | 76.4% |
| CCOC(=O)C1=C(N)N(c2ccc(C)cc2)C2=C(C(=O)CC(C)(C)C2)C1c1ccccc1OC (stereo not given) | 98.4% | 116% | 105% | 93.1% | 104% | 93.5% | 100% | 89.8% | 104% | 104% |
| Cc1cc(C)nc(/N=C(\N)Nc2ccc(S(=O)(=O)Nc3nc(C)cc(C)n3)cc2)n1 | 104% | 116% | 78% | 102% | 106% | 105% | 102% | 100% | 98.6% | 106% |
| C/C(=N\NC(N)=S)c1ccc(Nc2nc(SC(C)C)nc(-c3ccccc3)c2C#N)cc1 | 77.1% | 57.9% | 104% | 63.5% | 32% | 59.2% | 75.5% | 48.1% | 29.8% | 80.9% |
| C#CCNC(=O)CCC(=O)OC[C@]12CC[C@@H](C(=C)C)[C@@H]1C1CC[C@@H]3[C@@]4(C)CCCNC(C)(C)[C@@H]4CC[C@@]3(C)[C@]1(C)CC2 (stereo not given in full) | -64.9% (active) | -68.1% (active) | 98.8% | 34% | -74.2% (active) | -20.3% (active) | -100% (active) | -42.8% (active) | -100% (active) | -98.5% (active) |
| CN1CCN(Cc2ccc(NC(=O)c3cncc(C#Cc4cnc5ccc(N[C@@H]6CCOC6)nn45)c3)cc2C(F)(F)F)CC1 | -85.6% (active) | -44.4% (active) | -96.1% (active) | -100% (active) | -82.3% (active) | -46.9% (active) | -100% (active) | -90% (active) | -100% (active) | -95.3% (active) |
| O=C(c1ccccc1)n1ccc(-c2cc3cc(Br)ccc3oc2=O)n1 | 22.8% | 63.5% | 66.1% | 34.5% | 27.8% | 28.2% | 10.6% | -21.1% (active) | 2.5% (active) | 24.4% |
| O=c1nc(-c2ccccc2)cc(-c2cc3ccccc3nc2Cl)[nH]1 | -64.1% (active) | -42.5% (active) | 26.5% | 13% | -72.7% (active) | 31.8% | 62.2% | 35.1% | -87.7% (active) | 71.5% |
| COc1ccc([C@H]2C(C(=O)c3ccc(Cl)cc3)C3(N[C@@H]2c2ccccc2)C(=O)Nc2ccc(Br)cc23)cc1 (stereo not given in full) | 0.62% (active) | -50.6% (active) | 15.6% | 20.1% | -18% (active) | 17.9% | 8.62% (active) | -55.4% (active) | -100% (active) | 18.9% |
| CC(=O)Nc1ccc(-c2cn(-c3cccc(C(=O)Nc4cc(C(F)(F)F)cc(C(F)(F)F)c4)c3)nn2)cn1 | -40.5% (active) | -37.4% (active) | -6.74% (active) | -42.4% (active) | -66.2% (active) | -59.5% (active) | -38.9% (active) | -46.2% (active) | -100% (active) | -46.4% (active) |
| COC[C@@H](CC(C)C)N=C1NC(=O)/C(=C/c2ccc3ncoc3c2)N1 | 1.92% (active) | 8.17% (active) | -9.28% (active) | 17.5% | 16.4% | 42.4% | 3.83% (active) | -27.3% (active) | 6.76% (active) | 0.832% (active) |
| COc1ccc(C(=O)/C=C/c2ccc(Cl)c(C(F)(F)F)c2)cc1S(N)(=O)=O | -99.9% (active) | -76.9% (active) | -33.7% (active) | -100% (active) | -68.7% (active) | -48.2% (active) | -89.4% (active) | -98.7% (active) | -91.4% (active) | -100% (active) |
| O=C(CSc1ccc(-c2ccc(Cl)cc2)nn1)Nc1ccc(Cl)c(C(F)(F)F)c1 | 25.9% | 40.6% | 58.6% | 71.9% | 73.1% | 71.9% | 55.9% | 32.7% | 47.3% | 66.9% |
| CC(=O)NNc1ccc2nnc(-c3ccc(Br)cc3)n2n1 | 93.8% | 103% | 121% | 92% | 93.3% | 93.6% | 95.4% | 87.9% | 100% | 106% |
| O=C(Nc1cccc(-c2cn(-c3ccc4oc(=O)ccc4c3)nn2)c1)Nc1cc(C(F)(F)F)cc(C(F)(F)F)c1 | 19% | 44.9% | 17.8% | 27.4% | 13.4% | 27.7% | 2.67% (active) | 11.3% | 17.2% | 22.5% |
| CN1CCN(c2ccc(Nc3nc(NCCCNC(=O)c4ccc(F)cc4)c4sccc4n3)cc2)CC1 | 2.85% (active) | 11.2% | 108% | 86% | 19.7% | 50.9% | 60.8% | 63.7% | 13.4% | -45.3% (active) |
